Source: PubChem BioAssay (National Center for Advancing Translational Sciences (NCATS))
PNC assembly inh – High Content Assay for Compounds that inhibit the Assembly of the Perinucleolar Compartment | PC3M PTB-GFP, PNC prevalence imaging, 16 h; hits give low values | activity change (PNC), negative = inhibition, % at 10 µM | 140,000 compounds, 3.1% hits;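 active = readout at or below -70, meaning at least 70% loss of cells showing the perinucleolar compartment, a nuclear body marking cancer cells; inconclusive = readout between -30 and a set limit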
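Compounds are pinned in duplicate onto adhered PC3M cells stably expressing GFP-tagged PTB and incubated 16 h at 37 C. Cells are then fixed, nuclei stained with Hoechst, and PNC-positive cells counted.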
ALDH1A1 inh – qHTS Assay for Inhibitors of Aldehyde Dehydrogenase 1 (ALDH1A1); Purified ALDH1A1, NADH fluorescence, propionaldehyde substrate; Potency, µM (doses to about 75.3 µM), hits mostly inhibitors; 220,000 compounds, 7.3% hits; AID 1030, 2008
HPGD inh – qHTS Assay for Inhibitors of HPGD (15-Hydroxyprostaglandin Dehydrogenase). 15-hydroxyprostaglandin dehydrogenase [NAD(+)] (Homo sapiens), P15428. AID 894, 2007. purified HPGD, NADH fluorescence kinetic, PGE2 substrate. Potency, µM, usual class: inhibitors. 150,000 compounds, 4.3% hits
Target sequence (P15428 whole entry, looked up): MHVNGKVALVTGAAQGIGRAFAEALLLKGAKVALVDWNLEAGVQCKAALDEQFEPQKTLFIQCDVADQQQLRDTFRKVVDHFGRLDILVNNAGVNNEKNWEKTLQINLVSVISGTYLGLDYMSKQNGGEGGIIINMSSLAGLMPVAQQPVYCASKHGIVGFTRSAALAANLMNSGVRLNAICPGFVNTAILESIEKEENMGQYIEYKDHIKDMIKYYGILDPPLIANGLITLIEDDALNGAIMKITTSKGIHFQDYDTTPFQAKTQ
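NADH formation kinetics: reaction with 30 uM PGE2 and 1 mM NAD+ (final), 20 nM enzyme, Tris-HCl pH 8 with Tween 20, after 15 min compound preincubation at room temperature. Fluorescence change, last versus first of five reads.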
A number is an active result; [ ] = dose if it differs, or a comment. Compounds with a hit are over-represented: about 11% of the library has one in this group of screens. Unless noted, calls come from the whole dose curve; as a rule, active = well fitted inhibition curve with a large enough effect (not every such curve was filed as active); inconclusive = small, poorly fitted or top-dose-only effect, or another doubt; inactive = no such curve, though single readings can be large or run the other way.

COC(=O)c1ccccc1NC(=S)NC(=O)c1ccccc1C was read as PNC assembly inh inactive, ALDH1A1 inh inconclusive and HPGD inh inactive.
CC(=O)Nc1ccc(S(=O)(=O)Nc2nc3ccccc3nc2N2CCCCCC2)cc1 was read as PNC assembly inh inactive, ALDH1A1 inh 7.1µM and HPGD inh inactive.
`CCCC[C@@H]1C[C@H]1C(NC(=O)c1ccccc1)c1ccc(-c2ccccc2)cc1` (stereo partly drawn) gave ALDH1A1 inh inactive and HPGD inh inactive.
O=C(N/N=C\c1ccc(-c2ccccc2[N+](=O)[O-])o1)C1COc2cc3ccccc3cc2O1 (stereo not drawn) was read as PNC assembly inh inconclusive, ALDH1A1 inh inactive and HPGD inh inactive.
Screening OC[C@@H](O)[C@@H](O)[C@@H](O)[C@@H](O)c1nc2ccc(Cl)cc2[nH]1 returned ALDH1A1 inh inactive[13.5 µM] and HPGD inh inactive.
Screening O=C(/C=C/Nc1ccc(F)cc1F)c1cccs1 returned PNC assembly inh inactive, ALDH1A1 inh 2.38µM and HPGD inh inconclusive.
`COc1ccc(-c2nc(C(N)=O)c3[nH]c(=O)n(-c4cccc(Cl)c4)c3n2)cc1OC` gave PNC assembly inh inactive, ALDH1A1 inh inactive and HPGD inh inactive.
COCCNC(=O)CCc1c(C)nc2nc(-c3cc(OC)cc(OC)c3)nn2c1C was read as ALDH1A1 inh inactive.
Screening Cc1ccc(C(=O)NC(=S)Nc2ccc(Oc3ccc(Cl)cc3)cc2)cc1 returned PNC assembly inh inactive, ALDH1A1 inh 17.8µM and HPGD inh inactive.
`FC(F)(F)c1ccc(C2NCCc3sccc32)cc1` (stereo not drawn) gave ALDH1A1 inh inactive.
Screening FC(F)(F)c1cc(NC(=S)NC23CC4CC(CC(C4)C2)C3)cc(C(F)(F)F)c1 returned ALDH1A1 inh inactive and HPGD inh inactive.
Screening COCC(=O)Nc1ccc(C)c(Cl)c1 returned PNC assembly inh inactive, ALDH1A1 inh inactive and HPGD inh 14.1µM.
COc1ccc(OC)c(-c2cc(C(=O)NCc3ccc(Cl)cc3)no2)c1 was read as ALDH1A1 inh inactive.
C[C@]12CC[C@H]3c4ccc(O)cc4CC[C@@H]3[C@H]1CC[C@@H]2OC(=O)CCC1CCCC1 was read as ALDH1A1 inh inactive[13.5 µM] and HPGD inh inactive.
For C[C@H](NS(=O)(=O)c1ccccc1F)C(=O)OCC(=O)N1CCc2ccccc21 the results were PNC assembly inh -93.4, ALDH1A1 inh inconclusive and HPGD inh inactive.
For CC(=O)c1cccc(NC(=O)c2cnn3ccccc23)c1 the results were PNC assembly inh inactive, ALDH1A1 inh inactive and HPGD inh inactive.
For O=C(NC(=S)Nc1ccc(S(=O)(=O)Nc2nccs2)cc1)c1ccc(F)cc1 the results were PNC assembly inh inactive, ALDH1A1 inh 18µM and HPGD inh inactive.
CCOc1ccc(C2C(C#N)=C(N)Oc3cc(C)n(Cc4ccco4)c(=O)c32)cc1OC (stereo not drawn) was read as PNC assembly inh inactive, ALDH1A1 inh inconclusive and HPGD inh inactive.
O=C(CSc1nnc(Cc2cccs2)n1-c1ccccc1)Nc1ccc2c(c1)OCCO2 was read as PNC assembly inh inactive, ALDH1A1 inh 7.9µM and HPGD inh inactive.
For O=S1(=O)N=C2CCCCCN2C(c2ccc(Br)cc2)N1 (stereo not drawn) the results were ALDH1A1 inh inactive.
O=C(CNC(=S)N(Cc1ccccc1)Cc1ccccc1F)NCc1ccccc1 was read as ALDH1A1 inh 10µM.
O=C(Cc1cccs1)N/N=C/c1ccco1 was read as PNC assembly inh inactive, ALDH1A1 inh inactive and HPGD inh inactive.
Screening O=C(COC(=O)c1ccc(OC(F)F)cc1)NCCCN1CCCC1=O returned ALDH1A1 inh inactive.
For N#CC1=C(N)NC(SCC(=O)c2ccc(Br)cc2)=C(C#N)C12CCCCC2 the results were PNC assembly inh inactive, ALDH1A1 inh 13µM and HPGD inh inactive.
COc1ccc(NS(=O)(=O)c2cc(NC(=O)C3CC3)ccc2N2CCCCC2)cc1 was read as ALDH1A1 inh inactive.
CC1(C)Cc2nc3sc4c(SCC(=O)NCc5ccccc5)ncnc4c3cc2CO1 was read as PNC assembly inh -112, ALDH1A1 inh 7.9µM and HPGD inh inactive.
Screening O=C(CN(CCc1ccccc1)C(=O)c1csnn1)NC1CCCC1 returned ALDH1A1 inh inactive.
Screening CC(C)=CCN1CCN(Cc2cccn2-c2ncccn2)CC1CCO (stereo not drawn) returned ALDH1A1 inh inactive.
Screening O=C(/C=C/c1cccc([N+](=O)[O-])c1)NCc1ccco1 returned PNC assembly inh inactive, ALDH1A1 inh inconclusive and HPGD inh inconclusive.
For CCOc1cc(/C=N/Nc2nc(-c3cccc(S(=O)(=O)N4CCCC4)c3)cs2)ccc1O the results were PNC assembly inh inactive, ALDH1A1 inh inconclusive and HPGD inh inconclusive.
`COc1ccc2nc(N3CCCCC3)c(C#N)cc2c1` gave PNC assembly inh inactive, ALDH1A1 inh inconclusive and HPGD inh inactive.
For O=C(O)CCC(=O)Nc1ccc(S(=O)(=O)Nc2nccs2)cc1 the results were PNC assembly inh inactive, ALDH1A1 inh inactive and HPGD inh inactive.
For Cc1cccc(C2c3[nH]c4ccccc4c3CCN2C(=O)c2cc(CC(C)C)[nH]c(=O)n2)n1 (stereo not drawn) the results were ALDH1A1 inh inactive.
For O=C(CSc1nc(C2CC2)nc2ccccc12)Nc1ccccc1N1CCOCC1 the results were ALDH1A1 inh inactive.
For CCn1cc(CN2CCc3c([nH]c4ccccc34)C2c2cccc(OC)c2)c(C)n1 (stereo not drawn) the results were ALDH1A1 inh inactive.
`COc1ccc2c(c1)O[C@@H](c1ccc3c(c1)OCO3)[C@H](OC(=O)NS(=O)(=O)c1ccc(C)cc1)C2=O` gave ALDH1A1 inh inactive and HPGD inh inactive.
Screening O=C1c2ccccc2C(=O)N1CC#CCN1CCN(C(c2ccccc2)c2ccccc2)CC1 returned PNC assembly inh inconclusive, ALDH1A1 inh 15.8µM and HPGD inh inactive.
Screening CC(CCC(=O)O)C1CCC2C3C(=O)C[C@@H]4CC(=O)CC[C@@]4(C)C3CC(=O)[C@]12C (stereo partly drawn) returned ALDH1A1 inh inactive and HPGD inh inactive.
Screening CCN1C(=O)[C@H]2[C@H]3[C@H](O)[C@H](O)C/C(=N/O[C@@H](C)CN4CCCc5nc(C)c(C)cc54)[C@@H]3CC[C@@H]2C1=O returned ALDH1A1 inh inactive[13.5 µM].
Screening COCCCn1c(C)c(C(C)=O)cc(NC(=O)c2ccccc2)c1=O returned ALDH1A1 inh 2µM.
For Clc1ccc(C2=NNC(=NCc3ccc4c(c3)OCO4)SC2)cc1 the results were PNC assembly inh inconclusive and ALDH1A1 inh 22µM.
`FC(F)(F)c1cc(CN2CC[C@@]3(CCCNC3)C2)cc(C(F)(F)F)c1` gave ALDH1A1 inh inactive and HPGD inh inactive.
Screening COc1ccc2c(C)cc(SCC(=O)Nc3ccc(Cl)cn3)nc2c1 returned PNC assembly inh inactive, ALDH1A1 inh inconclusive and HPGD inh inactive.
`O=C(Nc1ccc(Cl)cc1)c1cccc(N2C(=O)C3C4CCC(C4)C3C2=O)c1` (stereo not drawn) gave PNC assembly inh inactive, ALDH1A1 inh inactive and HPGD inh 32µM.
